Most compounds without a hit are left out; they make up all but 3.2% or so of the library.
aDG glyco up = alpha-DG glycosylation activation | activation, % at 10 µM | Pro5-aDG cells, alpha-DG glycosylation AlphaScreen (IIH6); 0% Pro5, 100% B10-LARGE cell signal | AID 624168 | 360,000 tested, 0.22% active;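 active means activation of at least 8% versus controls, or a plate z-score of at least 8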;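 further: Pro5 are CHO cells carrying HIG-tagged alpha-DG that lacks glycosylation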
PfGluPho inh = PfG6PD (Plasmodium falciparum) enzyme inhibition; 350,000 tested, 0.78% active; inhibition, % at 20 µM; PfGluPho enzyme, NADPH resazurin-diaphorase fluorescence;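 active means inhibition reaching at least a set limit at 20 µM in the primary screen, cut at about 59% in these data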
CRFR2-BP antag = blocks CRF-induced signaling of the CRF-BP/CRF-R2 complex | inhibition, % at 11.8 µM | AID 588475 | 350,000 tested, 0.59% active | HEK293 CRF-R2/CRF-BP, CRF-induced calcium fluorescence;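 active means inhibition of the ligand-induced calcium signal above about 50% at the single tested concentration, limit read from the data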
H9c2 protect = myocardial damage modulation in H9c2 cells | H9c2 cardiomyocytes, H2O2 injury protection, ATPLite, 2 h | protection from H2O2 cell death, % at 20 µM | 360,000 tested, 0.63% active;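 active means compounds giving at least 50% protection of heart cells from peroxide-induced death in the single-dose screen, raw or plate-pattern-corrected value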
FAS TE block = FAS thioesterase (human) inhibition | P49327 | recombinant FAS-TE, OMFH fluorogenic substrate, fluorescence endpoint | inhibition, % at 15 µM | 360,000 tested, 0.67% active | AID 602261;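 active means compounds whose normalised, plate-corrected inhibition of enzyme fluorescence in the single-dose primary screen is 50% or more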
CRFR2-BP ag = CRF-BP/CRF-R2 complex agonism; activation, % at 13.2 µM; 350,000 tested, 0.46% active; HEK293 CRF-R2/CRF-BP, calcium dye fluorescence (FLIPR); percent of saturating CRF peptide response;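 active means activation of at least 50%, plus an integration ratio under a set limit after plate pattern correction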
FAS-TE conf = FAS thioesterase (human) inhibition, confirmation | recombinant FAS-TE, OMFH fluorogenic substrate, fluorescence | inhibition, % at 15 µM | 2,300 tested, 45% active | shares compounds with FAS TE block;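 active means compounds inhibiting the enzyme by at least 50% at 15 µM in any one of the replicates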
aDG conf = confirmation of alpha dystroglycan glycosylation activators | shares compounds with aDG glyco up | Pro5-aDG cells, alpha-DG glycosylation, IIH6 AlphaLISA; scaled to LARGE-overexpressing B10 cells as 100% | activation, % at 10 µM (by protocol) | 600 tested, 17% active | AID 651671;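 active means activation of at least 7% in one or more replicates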;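 further: cells exposed to compound for two days before detection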
Numbers stand for hits; – = inactive; · = no result given.

SMILES | aDG glyco up | PfGluPho inh | CRFR2-BP antag | H9c2 protect | FAS TE block | CRFR2-BP ag | FAS-TE conf | others
Nc1ccc(C(=O)N/N=C/c2cccc(Oc3ccccc3)c2)cc1 | – | – | – | – | – | – | ·
CCn1cc([N+](=O)[O-])c(C(=O)N2N=C(c3ccc(Cl)c(Cl)c3)CC2c2ccccc2O)n1 (stereo unspecified) | – | – | – | – | – | – | ·
CCOC(=O)c1sc(N2C(=O)C(O)=C(C(=O)c3ccco3)C2c2ccc([N+](=O)[O-])cc2)nc1C (stereo unspecified) | – | – | – | – | 56 | – | 73
CCCc1nc2c3ccccc3ccn2c1Cc1cccc(F)c1 | – | · | · | – | – | · | ·
CC(=O)C[C@H]1c2cc(C(F)(F)F)ccc2S(=O)(=O)N1c1ccc(N(C)C)cc1 | – | – | – | – | – | – | ·
COc1cc2ncc(S(=O)(=O)c3ccccc3)c(N3CCC4(CC3)OCCO4)c2cc1OC | – | – | – | – | 81.7 | – | 82.3
O=C(NCc1cccnc1)NC1(c2ccccc2)CC1 | 10.1 | – | – | – | – | – | · | aDG conf=–
Cc1cc(C=C2C(=O)c3ccccc3C2=O)c(C)n1-c1ccccc1 | – | – | – | – | – | – | ·
CCCCNC(=O)c1ccc2nc(-c3ccco3)c(-c3ccco3)nc2c1 | – | – | – | – | – | – | ·
Cc1ccc(Sc2ncccc2[N+](=O)[O-])cc1 | – | – | – | – | – | – | ·
O=C1N[C@@H](Cc2ccccc2)C(=O)N2[C@@H]3N(S(=O)(=O)c4ccccc4)c4ccccc4[C@]3(Br)C[C@@H]12 | – | – | – | – | – | – | ·
O=C(OC1CCCCC1=O)c1cc(Cl)ccc1[N+](=O)[O-] (stereo unspecified) | – | – | – | – | – | – | ·
Cc1cc(C)c(C(=O)COC(=O)c2cc([N+](=O)[O-])ccc2NCCO)cc1C | – | – | – | – | 52 | – | 37
Cc1c(NC(=O)Nc2ccc(F)cc2F)c(=O)n(-c2ccccc2)n1C | – | – | – | – | – | – | ·
Cc1ccc(S(=O)(=O)/C(C#N)=C/c2c(N3CCOCC3)nc3c(C)cccn3c2=O)cc1 | – | – | – | – | 56 | – | –
O=C(Nc1ccccc1Cl)c1ccc2c(=O)n3c(nc2c1)CCC3 | – | – | – | – | – | – | ·
O=C(O)CC(NC(=O)CC(c1ccccc1)c1ccccc1)c1cccc([N+](=O)[O-])c1 (stereo unspecified) | – | – | – | – | 56.4 | – | 65.5
CC(=O)Nc1ccc(Nc2nc(-c3cc4ccccc4oc3=O)cs2)cc1 | – | – | – | – | – | – | ·
Cc1ccc(S(=O)(=O)/C(C#N)=C/c2c(N3CCN(Cc4ccccc4)CC3)nc3ccccn3c2=O)cc1 | – | – | – | – | 81 | – | –
CCn1cc([N+](=O)[O-])c(C(=O)N2N=C(c3ccccc3)CC2c2ccc([N+](=O)[O-])cc2)n1 (stereo unspecified) | – | – | – | – | 63 | – | 47
CCOC(=O)C1(CCc2ccccc2)CCN(C(=O)C(C)n2cncn2)CC1 (stereo unspecified) | – | – | – | – | – | – | ·
Cc1cc(C)n(S(=O)(=O)c2ccc3oc(=O)ccc3c2)n1 | – | – | – | – | – | – | ·
CCN1C(=O)[C@H]2[C@@H](c3ccc(-c4ccc(C(C)=O)cc4)c(OC)c3)N[C@@](Cc3ccccc3)(C(=O)OC)[C@H]2C1=O | – | – | – | – | 65.3 | – | –
O=[N+]([O-])c1cc(-c2nnc(C34CC5CC(CC(C5)C3)C4)o2)cc([N+](=O)[O-])c1 | – | – | – | – | 53 | – | –
Cc1c([N+](=O)[O-])cnc(Sc2ccccc2)c1[N+](=O)[O-] | – | – | – | – | 60.1 | – | –
COc1ccc(C(CC(=O)Nc2cc([N+](=O)[O-])ccc2OC)c2ccccc2)cc1 (stereo unspecified) | – | – | – | – | 61.4 | – | 49.9
CCc1ccc(OCCn2cccn2)cc1 | – | – | – | – | – | – | ·
COc1ccc(-c2csc3nc(-c4ccccc4F)oc(=O)c23)cc1 | – | – | – | – | 62 | – | 51

Source: PubChem
